Source: PubChem
Abeta yeast res: qHTS for compounds that reverse cellular toxicity of Amyloid beta (A-beta) peptide in yeast: Primary Screen | Potency, µM (top dose mostly 46.1 µM), most hits filed as activators | actives 0.063% (n = 410,000) | yeast expressing A-beta42, growth rescue, OD600, 48 h; response scale: 0% DMSO, 100% iron-clioquinol control | AID 1347071, 2019; also: nearly all actives have a fitted effect of over 55% in size
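Yeast A-beta toxicity model in growth medium with pinned compounds, 48 h at 30 C; growth read as absorbance at 600 nm. Normalized to FeCl3/clioquinol equimolar mix (positive) and DMSO (negative).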
ClpP mod: qHTS Assay for Activators of ClpP | ATP-dependent Clp protease proteolytic subunit (Bacillus subtilis (strain 168)), P80244 | purified B. subtilis ClpP, FRET peptide cleavage, 20 min | Potency, µM (highest dose often 57.5 µM), without a hit: top-dose activity change, negative = active | actives 1.9% (n = 340,000) | AID 651965, 2013; active = well fitted falling curve with a large enough effect; inconclusive = small, poorly fitted or top-dose-only effect; inactive = no such curve, though single readings can be large or run the other way; also: the source files actives as falling curves though it sought activators and does not explain the sign; nearly all actives have a fitted effect of over 65% in size
Target sequence (P80244 whole entry, looked up): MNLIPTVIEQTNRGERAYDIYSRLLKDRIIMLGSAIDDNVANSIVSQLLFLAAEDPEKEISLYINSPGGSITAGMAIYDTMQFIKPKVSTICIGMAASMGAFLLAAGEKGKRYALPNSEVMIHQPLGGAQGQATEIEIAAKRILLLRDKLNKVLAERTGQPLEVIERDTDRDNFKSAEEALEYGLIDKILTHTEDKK
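FRET quenching reversal measured ClpP activation: 10 microg/mL B. subtilis ClpP at pH 8 with the FRET-FV decapeptide, read at 430 nm after 320 nm excitation. The 20-min minus 0-min signal was scaled between DMSO/no-enzyme wells and ADEP (5.8 microM final).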
TDP43 rescue: qHTS of TDP-43 Inhibitors | Potency, µM (top dose mostly 46.1 µM), inactives show at the highest dose growth rescue (activation), hits mostly activators | actives 1.8% (n = 410,000) | TDP-43 expressing yeast growth rescue, BacTiter-Glo, 24 h; also: % of control where 0% means no effect; nearly all actives have a fitted effect of over 50% in size
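Yeast expressing TDP-43 (pregrown in raffinose, seeded at OD600=0.02 in galactose medium) exposed to compounds 24 hr at 30 deg C. Growth read by BacTiter-Glo luminescence; rescue of toxicity appears as increased signal.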
aSyn yeast inh: qHTS of alpha-syn Inhibitors | Potency, µM (top dose mostly 46.1 µM), without a hit: at the highest dose growth rescue (activation), hits mostly activators | AID 652106, 2013 | Yeast expressing alpha-synuclein, growth rescue, BacTiter-Glo, 24 h | actives 0.14% (n = 370,000); also: % of control where 0% means no effect; nearly all actives have a fitted effect of over 65% in size
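Screening used galactose-induced yeast with toxic alpha-synuclein levels, exposed to compound for 24 hr at 30 deg C. Cell growth, read with BacTiter-Glo luminescence, gave the measured signal.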
MmCpn inh: Inhibitors of TCP-1 ring complex (TRiC) of Methanococcus maripaludis (MmCpn): qHTS; Chaperonin Mm-Cpn (Methanococcus maripaludis); AID 504842, 2011; purified Mm-Cpn ATPase, ADP Transcreener TR-FRET; Potency, µM (series often up to 76.9 µM), for the others: at the top dose activity, negative = inhibition, usual class: inhibitors; actives 0.031% (n = 330,000); also: % is scaled to controls: 0 for no effect and ±100 for the full control effect; nearly all actives have a fitted effect of over 80% in size
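25 nM Mm-CPN + cpd, 10 min 37°C; + 10 uM ATP, 30 min 37°C; buffer 30 mM Tris pH 7.4, 100 mM KCl, 5 mM MgCl2, 1 mM DTT; Transcreener ADP HTRF detection 30 min RT.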
FUS yeast rescue: qHTS for Suppressors of FUS Proteinopathy: Primary screen using FUS-linked yeast assay | actives 0.24% (n = 390,000) | S. cerevisiae FUS-expressing, growth rescue, OD600, 24 h | Potency, µM (top dose mostly 76.6 µM), usual class: activators | AID 1347120, 2019;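 also: plate controls were DMSO vehicle for no effect and reference control for full effect; nearly all actives have a fitted effect of over 55% in size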
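Galactose (2%) drives FUS expression in yeast precultured in raffinose; seeding density OD 0.005. Test compounds incubated 24hr at 30C and 99% humidity before absorbance at 600 nm was measured.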
ClpP inh valid: qHTS Assay for Activators of ClpP: Hit Validation of Inhibitors; actives 40% (n = 470); shares compounds with ClpP mod; Potency, µM (doses to about 57.5 µM), for the others: top-dose activity change, negative = inhibition, most hits filed as inhibitors; AID 743245, 2014; purified B. subtilis ClpP, FRET-FV substrate cleavage, 20 min; also: % is scaled to controls: 0 for no effect and ±100 for the full control effect; nearly all actives have a fitted effect of over 70% in size
* hit, by the source's call; i = inactive; u = inconclusive; x = no result given. Compounds with a hit are over-represented: about 3.6% of the library has one in this group of screens. Unless noted, calls follow the shape of the dose curve; as a rule, active = well fitted curve in the direction sought with a large enough effect; inconclusive = small, poorly fitted or top-dose-only effect, or another doubt; inactive = no such curve, though single readings can be large; an effect the other way counts as inactive or inconclusive. Potency is read from the fitted curve at half-maximal effect.

SMILES	Abeta yeast res	ClpP mod	TDP43 rescue	aSyn yeast inh	MmCpn inh	FUS yeast rescue	ClpP inh valid
COc1ccc2c(c1)c1ncn(CCc3ccccc3)c(=O)c1n2C	i	4.5µM*	-3%	1%	1%	i	12µM*
Clc1cc2nc3ccccn3c2cc1Cl	i	8.9µM*	0%	-31%	-18%	u	19µM*
O=C1CC(c2nnc(Cc3ccc(F)cc3Cl)o2)CN1c1ccccc1 (stereo not drawn)	i	0%	24%	x	x	i	x
COc1ccccc1C(=O)Nc1cc(-c2cccc(Br)c2)nn1-c1ccccc1	i	4µM*	7%	x	x	i	19µM*
COc1cccc(-c2csc(NC3OC(=O)c4c3ccc(OC)c4OC)n2)c1 (stereo not drawn)	i	x	-8%	-5%	1%	i	x
Cc1ccc(NC(=O)C2CCCN(C(=O)c3cnn(-c4ccc(F)cc4)c3-n3cccc3)C2)c(Cl)c1 (stereo not drawn)	i	2%	u	1%	x	i	x
CCOc1ccc(CNC(=O)c2ccccc2NC(=O)c2nsc3ccccc23)cc1	i	4%	7%	x	x	i	x
COc1ccc(-c2cc(C(=O)N(C)CC(=O)Nc3cccc(F)c3)c3ccccc3n2)cc1	i	6.3µM*	0%	-15%	u	i	24µM*
CCc1c(-c2ccccc2)nc2ccccc2c1C(=O)NC(C)c1ccccc1 (stereo not drawn)	i	-1%	20%	x	x	u	x
COc1ccccc1Nc1nc(-c2ccccc2F)nc2ccccc12	i	-2%	13%	x	x	i	x
COc1ccc2c(c1)CCc1c(C(=O)Nc3cc(C)n(Cc4ccc(Cl)cc4)n3)noc1-2	i	60%	12%	-1%	0%	i	-17%
COc1c(C)cccc1C(=O)Nc1ccc(-c2nc3ccccc3s2)c(Cl)c1	i	7.9µM*	u	x	x	i	-1%
COc1c(C)cc(C(=O)C2CCCN(S(=O)(=O)N(C)C)C2)cc1C (stereo not drawn)	i	2.8µM*	u	9%	-2%	i	-10%
COc1ccc(Cn2ccc3nc(C)c(C(=O)NCc4ccc(SC)cc4)cc3c2=O)cc1	i	184%	17%	x	x	i	24µM*
COc1ccc(-c2cc(C(=O)N3CCC3)c3ccccc3n2)cc1OC	i	3.2µM*	14%	2%	-6%	i	-2%
COc1ccc(Cn2c(=O)c3oc4ccccc4c3n(CC(=O)Nc3cc(C)cc(C)c3)c2=O)cc1	i	-3%	-9%	x	x	i	x
CCCc1nn2c(=O)cc(COC(=O)C3CCCCC3)nc2s1	i	0%	25%	x	x	i	x
Brc1ccc(-c2nc3ccccn3c2Nc2ccc3c(c2)OCCO3)o1	i	u	-4%	x	x	i	x
CCOC(=O)c1cnc2ccc(OCC)cc2c1N1CCN(C)CC1	i	-1%	-2%	-4%	-1%	i	x
CC(=O)Nc1ccc(S(=O)(=O)Nc2nc3ccccc3nc2Nc2ccc3ccccc3c2)cc1	i	3.5µM*	-11%	1%	1%	x	u
